Source: PubChem BioAssay AID1362 (SRMLSC, 2008)
The whole screen tested about 190,000 compounds, of which about 4,000 (2.1%) were called active. No stated cut-off is given here; in the data, active means inhibition above about 58%; inactive means the rest, inconclusive results apart; tested in S. cerevisiae. The sample as a whole holds a higher share of actives than the screen did.

Experiment: growth inhibition of WT strain, primary screen, mitochondrial fusion inhibitor project, WT and mutant strains, chemical genetic (AID 1362)
Conditions: mitochondrial fusion phenotypic screen, at 10 µM
[1] = WT strain, growth inhibition, stronger effect = higher value

## CCc1ccc(NC(=O)CSc2nnc(-c3cnccn3)n2Cc2ccco2)cc1
[1]
  inhibition: 6.65% (inactive)
Mutant strain inhibition
  inhibition: 10.6%

## O=C(N/N=C/C=C/c1ccccc1)C1CC1(c1ccccc1)c1ccccc1 (stereo not given)
[1]
  inhibition: 17.1% (inactive)
Mutant strain inhibition
  inhibition: -3.76%

## S=C(NCCc1ccccc1)NCC1CCCO1 (stereo not given)
[1]
  inhibition: -1.69% (inactive)
Mutant strain inhibition
  inhibition: 7.51%

## CC1CC2=C(CC1/C=N/NC(N)=S)C(C)(C)CCC2 (stereo not given)
[1]
  inhibition: 67.3% (active)
Mutant strain inhibition
  inhibition: 64.1%

## O=C(NCCCNc1ccc([N+](=O)[O-])cc1Cl)c1ccccc1F
[1]
  inhibition: -8.75% (inactive)
Mutant strain inhibition
  inhibition: -6.43%

## CCn1c(SCC(=O)c2ccc3ccccc3c2)nnc1-c1cccs1
[1]
  inhibition: 16.5% (inactive)
Mutant strain inhibition
  inhibition: -6.78%

## O=C(O)CSc1nccc2ccccc12
[1]
  inhibition: -2.02% (inactive)
Mutant strain inhibition
  inhibition: -7.45%

## Cc1ccccc1NC(=O)NC1(C(=O)N2CCCC2)CCCCC1
[1]
  inhibition: -9.64% (inactive)
Mutant strain inhibition
  inhibition: 7.72%

## COCCN(C(=O)c1ccco1)c1nnc(-c2ccc(OC)cc2)s1
[1]
  inhibition: -4.3% (inactive)
Mutant strain inhibition
  inhibition: -8.85%

## NC(=O)c1ccc(NC(=O)COC(=O)C(Cc2ccccc2)NC(=O)c2ccccc2)cc1 (stereo not given)
[1]
  inhibition: -21.4% (inactive)
Mutant strain inhibition
  inhibition: -11.6%

## COc1cc(CNCCN(C)C)ccc1OCc1c(F)cccc1Cl
[1]
  inhibition: -7.23% (inactive)
Mutant strain inhibition
  inhibition: 10.9%

## Cc1ccccc1CC1(CO)CCCN(Cc2ccc3c(c2)OCCO3)C1 (stereo not given)
[1]
  inhibition: -4.77% (inactive)
Mutant strain inhibition
  inhibition: 1.77%

## COC(=O)C1=C(C)NC(=O)/C1=C/c1ccc(CNS(=O)(=O)c2ccc(C)cc2)o1
[1]
  inhibition: -8.5% (inactive)
Mutant strain inhibition
  inhibition: 0.18%

## CC(=O)N/N=C(\C)c1ccc(Br)cc1Br
[1]
  inhibition: 13.2% (inactive)
Mutant strain inhibition
  inhibition: 10.1%

## Cc1nc2ccccc2cc1OCc1ccc(F)cc1
[1]
  inhibition: -15.6% (inactive)
Mutant strain inhibition
  inhibition: -4.03%

## CC(C)(C)c1ccc(Oc2ccc(N)cc2)cc1
[1]
  inhibition: 54.8% (inactive)
Mutant strain inhibition
  inhibition: 38%

## O=C1OC(OC(=O)c2ccccc2Br)C(N2CCOCC2)=C1Cl (stereo not given)
[1]
  inhibition: -3.78% (inactive)
Mutant strain inhibition
  inhibition: 5.3%

## CC(C)c1ccc2c(c1)c(SC(C)(C)C)c(CC(C)(C)C(=O)O)n2Cc1ccc(Cl)cc1
[1]
  inhibition: 70.4% (active)
Mutant strain inhibition
  inhibition: 23.5%

## Cc1ccc2c(c1)C1CN(C)CCC1N2C(=O)c1ccccc1NS(=O)(=O)c1ccc(F)cc1C (stereo not given)
[1]
  inhibition: -2.24% (inactive)
Mutant strain inhibition
  inhibition: -7.82%

## c1ccc(CN2CCC(N=C3NN=C(c4ccc5c(c4)OCCO5)CS3)CC2)cc1
[1]
  inhibition: 10.8% (inactive)
Mutant strain inhibition
  inhibition: 33%

## CCOC(=O)c1cnc(-c2ccccc2)nc1Oc1ccc(C)cc1
[1]
  inhibition: 21.7% (inactive)
Mutant strain inhibition
  inhibition: -24.7%

## Cc1cc(C)c(OCCN2CC(C)OC(C)C2)c(Br)c1 (stereo not given)
[1]
  inhibition: 21.8% (inactive)
Mutant strain inhibition
  inhibition: 42.5%

## Cc1nc(N2CCC(C)CC2)c2c(C)c(C(=O)Nc3cc(F)ccc3C)sc2n1
[1]
  inhibition: 64% (active)
Mutant strain inhibition
  inhibition: -25.2%

## COc1ccccc1N1CCN(/N=C\C(Br)=C\c2ccccc2)CC1
[1]
  inhibition: 15.4% (inactive)
Mutant strain inhibition
  inhibition: 14.3%

## COc1ccc(OC)c(Cc2nnc(CCC(=O)NC3CCCC3)o2)c1
[1]
  inhibition: -6.11% (inactive)
Mutant strain inhibition
  inhibition: 1.25%

## N#C/C(=C(\O)C(F)(F)F)c1nnc2n1CCCCC2
[1]
  inhibition: 22% (inactive)
Mutant strain inhibition
  inhibition: 13.5%

## CCc1ccc2c(c1)C(c1ccc([N+](=O)[O-])cc1)=NNC(c1ccccc1)=N2
[1]
  inhibition: -6.57% (inactive)
Mutant strain inhibition
  inhibition: 12%

## NS(=O)(=O)c1ccc(NC(=O)COC(=O)c2c3c(nc4ccccc24)/C(=C\c2ccc4c(c2)OCO4)CCC3)cc1
[1]
  inhibition: 17.8% (inactive)
Mutant strain inhibition
  inhibition: -3.76%

## COCC(C)NCc1cc(Br)ccc1OC (stereo not given)
[1]
  inhibition: 7.52% (inactive)
Mutant strain inhibition
  inhibition: 7.1%

## COCCOCCn1cnc2ccccc21
[1]
  inhibition: -10.3% (inactive)
Mutant strain inhibition
  inhibition: -7.09%

## Cc1cc(=O)[nH]c(SCC(N)=O)c1C#N
[1]
  inhibition: 59.8% (active)
Mutant strain inhibition
  inhibition: -65.4%

## Cc1ccc(Nc2cc(C)nc3c(C)ccc([N+](=O)[O-])c23)cc1
[1]
  inhibition: 64.8% (active)
Mutant strain inhibition
  inhibition: 56.9%

## COc1ccc(-c2nnc(SCC(=O)c3cccs3)o2)c(OC)c1
[1]
  inhibition: 63.6% (active)
Mutant strain inhibition
  inhibition: -1.8%

## CC/C(=N\NC(=S)NC(C)C)c1ccc(OC(F)F)cc1
[1]
  inhibition: 32% (inactive)
Mutant strain inhibition
  inhibition: 43.5%

## Cc1[nH]c2ccccc2c1/C=C(/C#N)C(=O)NC(C)C
[1]
  inhibition: -14% (inactive)
Mutant strain inhibition
  inhibition: -5.17%

## c1ccc(-c2cc3c(NCC4COc5ccccc5O4)ncnc3s2)cc1 (stereo not given)
[1]
  inhibition: 82% (active)
Mutant strain inhibition
  inhibition: 45.9%

## O=C(COC(=O)c1ccncc1)c1ccccc1
[1]
  inhibition: -12.9% (inactive)
Mutant strain inhibition
  inhibition: 3%

## C/C(=C\c1ccco1)CN1CCC(N2CCC(C(=O)N3CCOCC3)CC2)CC1
[1]
  inhibition: -2.61% (inactive)
Mutant strain inhibition
  inhibition: 2.35%

## Cn1ccc(=NC=C(C#N)C#N)c2ccccc21
[1]
  inhibition: -8.61% (inactive)
Mutant strain inhibition
  inhibition: 4.44%

## CC(C)(C)N(CC#CCC(O)(c1ccccc1)C1CCCC1)CCO (stereo not given)
[1]
  inhibition: -9.77% (inactive)
Mutant strain inhibition
  inhibition: -9.45%

## C/C(=C\C(=O)c1ccccc1)Nc1cccc(O)c1
[1]
  inhibition: 85.2% (active)
Mutant strain inhibition
  inhibition: 17.2%

## CN(C)c1ccnc2sc(C(=O)c3ccccc3)c(N)c12
[1]
  inhibition: 38.8% (inactive)
Mutant strain inhibition
  inhibition: 22.2%

## O=C(CN1CCCCC1)Nc1ccccc1Cl
[1]
  inhibition: -11.8% (inactive)
Mutant strain inhibition
  inhibition: 3.7%

## CN(CCOc1ccc(Br)cc1)CC(=O)Nc1cccc(S(=O)(=O)NC2=NCCC2)c1
[1]
  inhibition: -4.79% (inactive)
Mutant strain inhibition
  inhibition: -2.03%

## Cc1coc(C)c1C(=O)CC1(O)C(=O)N(C)c2ccc(Cl)cc21 (stereo not given)
[1]
  inhibition: 5.13% (inactive)
Mutant strain inhibition
  inhibition: 0.33%

## CN(c1cccc(NC(=O)Nc2ccc(Cl)cc2)c1)S(C)(=O)=O
[1]
  inhibition: 96.2% (active)
Mutant strain inhibition
  inhibition: -6.73%

## CCC(C(=O)Nc1ccc2c(c1)OCCO2)c1ccccc1 (stereo not given)
[1]
  inhibition: -3.34% (inactive)
Mutant strain inhibition
  inhibition: -11.8%

## CSc1ccc(C(=O)C2CCCN(C(=O)c3ccc(C)nc3)C2)cc1 (stereo not given)
[1]
  inhibition: 0.28% (inactive)
Mutant strain inhibition
  inhibition: -10.8%

## COc1cc(NC(=O)c2cccnc2SC)cc(OC)c1
[1]
  inhibition: -8.4% (inactive)
Mutant strain inhibition
  inhibition: -8.46%

## Cc1cccc2cc3c(N)c(C(=O)N4CCCc5ccccc54)sc3nc12
[1]
  inhibition: 62.1% (active)
Mutant strain inhibition
  inhibition: 57.1%

## CC(=O)Oc1ccccc1C1=NN(C(C)=O)C(c2ccccc2)C1 (stereo not given)
[1]
  inhibition: -8.11% (inactive)
Mutant strain inhibition
  inhibition: 7.28%

## O=C(/C(=N\O)n1cncn1)c1ccc(Br)cc1Br
[1]
  inhibition: 86.5% (active)
Mutant strain inhibition
  inhibition: -4.91%

## O=C(Nc1ccon1)c1sc2ccccc2c1Cl
[1]
  inhibition: 3.3% (inactive)
Mutant strain inhibition
  inhibition: 0.77%

## COc1ccc(NC(C)=O)cc1NC(=O)CN1CCN(c2ccccn2)CC1
[1]
  inhibition: -13.6% (inactive)
Mutant strain inhibition
  inhibition: -9.7%

## O=C(NCCOc1ccccc1)c1ccccc1
[1]
  inhibition: 3.33% (inactive)
Mutant strain inhibition
  inhibition: 5.23%
